Among the test systems are MOLT-4 leukemia; SR leukemia; RPMI-8226 leukemia; OVCAR-8 ovarian; OVCAR-5 ovarian; OVCAR-4 ovarian; SK-OV-3 ovarian; IGROV1 ovarian; NCI/ADR-RES ovarian; T-47D breast; MDA-MB-435 melanoma; SW-620 colon; MCF7 breast; HCT-116 colon; HCC-2998 colon; KM12 colon; HS 578T breast; BT-549 breast; OVCAR-3 ovarian.
Assay in all cases: NCI-60 one-dose screen, 48 h (100 = growth as untreated, 0 = no growth, -100 = all killed)
Holding throughout (conditions): 10 µM unless noted

About 83,000 compounds went through this panel and 20% of them were active in at least one assay; those are over-represented in the sample as a whole.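 For each line, cells grew in 96-well plates with the test compound present at a single concentration for 48 hours.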 Unmarked numbers belong to inactive results. The source made the active and inactive calls. Rule for the calls: active = growth percent below 10; inactive = the rest.

As to `N#Cc1ccc(Cl)cc1`, the growth was 92.5% in the assay with MOLT-4 leukemia; 87% in the assay with SR leukemia; 106% in the assay on RPMI-8226 leukemia; 109% in the assay on OVCAR-8 ovarian; 109% in the assay with OVCAR-5 ovarian; 115% in the assay with OVCAR-4 ovarian. The growth is 109% in the assay with SK-OV-3 ovarian; 104% in the assay with IGROV1 ovarian; 113% in the assay on NCI/ADR-RES ovarian; 104% with T-47D breast; 117% in the assay with MDA-MB-435 melanoma; 103% with SW-620 colon. Moreover, the growth in the assay with MCF7 breast was 103%; in the assay with HCT-116 colon, 114%; in the assay with HCC-2998 colon, 123%; in the assay with KM12 colon, 115%.
As to `CC1=C(C)C(=O)O[C@@H]([C@](C)(O)[C@]2(O)CC[C@@]3(O)[C@@H]4C[C@H]5O[C@]56CC=CC(=O)[C@]6(C)[C@H]4CC[C@]23C)C1`, the growth with MOLT-4 leukemia is -12.7% (active); in the assay on SR leukemia it was -23.5% (active); in the assay on RPMI-8226 leukemia it was -19.2% (active); in the assay with OVCAR-8 ovarian, -7.94% (active); in the assay on OVCAR-5 ovarian it was 21.7%; in the assay with OVCAR-4 ovarian, 7.99% (active). Besides, the growth was -19% (active) in the assay with SK-OV-3 ovarian; -36.7% (active) with IGROV1 ovarian; 9.59% (active) in the assay on HS 578T breast; 42.6% in the assay with NCI/ADR-RES ovarian; 0.829% (active) in the assay with T-47D breast; -24.4% (active) in the assay with BT-549 breast. Besides, the growth is 3.13% (active) in the assay on MDA-MB-435 melanoma; -37% (active) in the assay on SW-620 colon; -16.3% (active) with MCF7 breast; -4.21% (active) in the assay on HCT-116 colon; -69.8% (active) in the assay with HCC-2998 colon; -24.2% (active) with KM12 colon.
As to `COC(=O)C1=CO[C@@H](C)[C@@H]2CN3CCc4c([nH]c5cc(OC)ccc45)[C@@H]3C[C@H]12`, the growth with MOLT-4 leukemia is 94.8%; with SR leukemia it was 92.7%; in the assay with RPMI-8226 leukemia, 94.3%; with OVCAR-8 ovarian, 95.9%; in the assay on OVCAR-5 ovarian it was 95.6%; with OVCAR-4 ovarian, 107%. The growth in the assay on SK-OV-3 ovarian was 100%; in the assay with OVCAR-3 ovarian, 100%; in the assay on HS 578T breast, 94.5%; in the assay on NCI/ADR-RES ovarian, 93.8%; in the assay on T-47D breast, 93.2%; with BT-549 breast, 105%. The growth is 107% in the assay with MDA-MB-435 melanoma; 99.9% in the assay with SW-620 colon; 91.1% in the assay with MCF7 breast; 103% in the assay on HCT-116 colon; 109% with KM12 colon.
As for `Nc1ccc(S(=O)(=O)F)cc1`, the growth in the assay on MOLT-4 leukemia was 93.3%; in the assay on SR leukemia it was 84.7%; in the assay with RPMI-8226 leukemia, 98.9%; in the assay with OVCAR-8 ovarian, 107%; in the assay on OVCAR-5 ovarian it was 102%; with OVCAR-4 ovarian, 130%. In addition, the growth with SK-OV-3 ovarian was 105%; in the assay with IGROV1 ovarian it was 105%; in the assay on OVCAR-3 ovarian, 111%; in the assay with NCI/ADR-RES ovarian, 107%; with T-47D breast, 96.4%; in the assay with MDA-MB-435 melanoma, 102%. Also, the growth with SW-620 colon was 105%; in the assay on MCF7 breast it was 106%; in the assay with HCT-116 colon, 100%; in the assay with HCC-2998 colon, 103%; in the assay on KM12 colon, 100%.
With `C[C@]12CCc3nc(-c4ccc(O)c(O)c4)sc3C1=CC[C@@H]1[C@@H]2CC[C@]2(C)C(=O)CC[C@@H]12`, the growth in the assay on MOLT-4 leukemia is 45.4%; with SR leukemia, 39.3%; with RPMI-8226 leukemia, 9.9% (active); with OVCAR-8 ovarian, 29.9%; with OVCAR-5 ovarian it was 112%; in the assay on OVCAR-4 ovarian it was 67.1%. Besides, the growth with SK-OV-3 ovarian is 89.7%; in the assay with IGROV1 ovarian, 38.6%; in the assay on HS 578T breast, 66.8%; in the assay with NCI/ADR-RES ovarian it was 73.7%; in the assay on T-47D breast it was 69%; with BT-549 breast, 58.1%. Moreover, the growth was 71.3% with MDA-MB-435 melanoma; 55.4% in the assay on SW-620 colon; 48.4% in the assay on MCF7 breast; 26% in the assay with HCT-116 colon; 90.8% with KM12 colon.
`O=S(=O)(F)c1cccc(Cl)c1C[P+](c1ccccc1)(c1ccccc1)c1ccccc1`: the growth in the assay on MOLT-4 leukemia was 112%; in the assay on SR leukemia it was 95.3%; in the assay with RPMI-8226 leukemia, 74.1%; in the assay with OVCAR-8 ovarian it was 84.3%; with OVCAR-5 ovarian it was 94.8%; in the assay on OVCAR-4 ovarian it was 90.2%. In addition, the growth with SK-OV-3 ovarian was 89.2%; with IGROV1 ovarian, 85.4%; with HS 578T breast, 103%; in the assay on NCI/ADR-RES ovarian, 109%; with T-47D breast, 91.9%; with BT-549 breast, 106%. The growth with MDA-MB-435 melanoma is 84.4%; in the assay on SW-620 colon, 100%; in the assay with MCF7 breast it was 103%; in the assay on HCT-116 colon, 92.4%; in the assay with HCC-2998 colon, 99.4%; with KM12 colon it was 102%.
On to `CCC(=O)C(CC(C)[N+](C)(C)C)(c1ccccc1)c1ccccc1` (stereo not given), for which the growth in the assay on MOLT-4 leukemia was 104%; with SR leukemia, 101%; with RPMI-8226 leukemia, 109%; in the assay with OVCAR-8 ovarian it was 99.8%; in the assay with OVCAR-5 ovarian, 96.8%; in the assay with OVCAR-4 ovarian, 110%. Also, the growth was 96.6% in the assay with SK-OV-3 ovarian; 101% in the assay with IGROV1 ovarian; 102% in the assay with NCI/ADR-RES ovarian; 67.5% in the assay on BT-549 breast; 104% in the assay on MDA-MB-435 melanoma; 104% with SW-620 colon. The growth with MCF7 breast was 90.7%; in the assay with HCT-116 colon it was 93.6%; in the assay on HCC-2998 colon it was 102%; with KM12 colon, 107%.
Take `CC[C@H](C)[C@H](NC(=O)c1cnccn1)C(=O)N(C)[C@H](C[C@@H](OC(C)=O)c1nc(C(=O)N[C@@H](Cc2ccccc2)C[C@H](C)C(=O)OC)cs1)C(C)C`: the growth with MOLT-4 leukemia is 17.9%; with SR leukemia it was 15.9%; in the assay with RPMI-8226 leukemia it was 22.5%; in the assay with OVCAR-8 ovarian, 15.2%; with OVCAR-5 ovarian, 42.4%; with OVCAR-4 ovarian, 45.9%. The growth was 20.6% in the assay on SK-OV-3 ovarian; 32% in the assay on IGROV1 ovarian; 11.9% in the assay on HS 578T breast; 61.2% with T-47D breast; -7.25% (active) in the assay with BT-549 breast; -37.6% (active) with MDA-MB-435 melanoma. Also, the growth is 15.5% in the assay with MCF7 breast, -9.21% (active) with HCT-116 colon, 22.3% with HCC-2998 colon and 3.34% (active) with KM12 colon.
